Consider 36 compounds from PubChem BioAssay.

Test system in one assay: not listed separately
In words: small-molecule binders of probe aNOTCH2, primary screen, biochemical, small-molecule microarray, 635/667 nm fluorescence (AID 1121).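 Also: score merges feature fluorescence read at 667 nm with its signal to noise.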 The note with it: higher = more signal.
On to `C=CCOC(=O)[C@@H]1[C@H]2C(=O)O[C@H](c3ccccc3)[C@H](c3ccccc3)N2[C@H](c2ccc(OCCOC(=O)[C@@H]3C[C@@H]4C(=O)N5CCC[C@H]5C(=O)N4[C@@H]3c3ccc(O)cc3)cc2)[C@@]12C(=O)Nc1ccc(I)cc12`, for which the composite z-score is -0.145.

Consider `COc1cc2c(cc1OC)CN(C(=O)[C@H]1[C@@H]3C(=O)O[C@@H](c4ccccc4)[C@@H](c4ccccc4)N3[C@@H](c3ccc(O)cc3)[C@]13C(=O)Nc1ccc(C#CC4=CCCCC4)cc13)CC2`, for which the composite z-score was -0.0411.

On to `COc1ccc(C(=O)Nc2ccc(CN3C(=O)[C@@]4(O[C@@H](CC(=O)N5CCC[C@H]5CO)[C@H]([Si](C)(C)c5ccc(OC)cc5)[C@H]4C)c4ccccc43)cc2)cc1`, for which the composite z-score was -0.0389.

The compound `[N-]=[N+]=NCc1ccccc1C[C@]1(C(=O)NCC(O)CO)N=C(c2ccc(OCCCO)cc2)O[C@H]1c1ccccc1` (stereo partly drawn) gave a composite z-score of -0.0596.

As for `COc1ccc([Si](C)(C)[C@H]2[C@H](CCO)O[C@@]3(C(=O)N(Cc4ccc(N5C(=O)COc6ccccc65)cc4)c4ccccc43)[C@@H]2C)cc1`, the composite z-score is -0.176.

`C=C(COC)/C(=C/C[C@H](OC(=O)c1ccncc1)c1ccc(OCCO)cc1)c1cnc2ccccc2c1` returned a composite z-score of -0.0389.

`C=CCOC(=O)[C@@H]1[C@H]2C(=O)O[C@H](c3ccccc3)[C@H](c3ccccc3)N2[C@H](c2ccc(OCCOC(=O)[C@@H]3C[C@@H]4C(=O)N[C@@H](Cc5ccccc5)C(=O)N4[C@@H]3c3ccc(O)cc3)cc2)[C@@]12C(=O)Nc1ccc(I)cc12` yielded a composite z-score of -0.0984.

The target in the next assay is Carbonic anhydrase 2 (Homo sapiens) (UniProt P00918). Description: CAII small-molecule binders, profiling panel, biochemical, small-molecule microarray, Alexa647-labelled CAII (AID 1122). Particulars: CAII-A647 binding fluorescence, higher = more signal.
`COCC(=C=CC[C@@H](O)c1ccccc1OCCO)C[C@@H](O)c1cc(Cl)cc(Cl)c1O` had a composite z-score of 0.38.

In turn, `COc1ccc(C(=O)Nc2ccc(CN3C(=O)[C@@]4(O[C@@H](CCO)[C@H]([Si](C)(C)c5ccc(OC)cc5)[C@H]4C)c4ccccc43)cc2)cc1` came in with a composite z-score of 0.531.

Compound `O=C1O[C@H](c2ccccc2)[C@H](c2ccccc2)N2[C@H]1[C@@H](C(=O)O)[C@]1(C(=O)Nc3ccc(C#CCCO)cc31)[C@H]2c1ccc(O)cc1` registered a composite z-score of 0.501.

Take `C=CC[C@@]1(C(N)=O)N=C(c2ccc(OCCCO)cc2)O[C@@H]1c1ccccc1CN=[N+]=[N-]`: the composite z-score was found to be 0.875.

With `COCCOC(=O)N1C(=O)[C@@]2(c3cc(C#CC4=CCCCC4)ccc31)[C@H](C(=O)N1CCc3cc(OC)c(OC)cc3C1)[C@H]1C(=O)O[C@H](c3ccccc3)[C@H](c3ccccc3)N1[C@@H]2c1ccc(OCCO)cc1`, the composite z-score is 0.194.

For the compound `COc1ccc(C(O)C2C=CC3C(=O)N(c4ccccc4)C(=O)C3N2Nc2ccccc2F)cc1OCc1ccccc1` (stereo not drawn), the composite z-score is 0.51.

With `C=C(COC)/C(=C/C[C@@H](OC(C)=O)c1ccc(CO)o1)c1cnc2ccccc2c1`, the composite z-score is 0.944.

`O=C1C[C@]2(c3ccc([N+](=O)[O-])cc3)C(=O)N(CCN3CCOCC3)c3cc(CO)ccc3[C@H]2N1C1CCCCC1` came in with a composite z-score of 0.646.

The compound `COC(=O)C=C(CC(O)c1cccc(Cl)c1)OC` (stereo not drawn) yielded a composite z-score of 0.811.

The compound `COc1cc2c(cc1OC)CN(C(=O)[C@@H]1[C@H]3C(=O)O[C@H](c4ccccc4)[C@H](c4ccccc4)N3[C@H](c3ccc(O)cc3)[C@@]13C(=O)Nc1ccc(C#CC4(O)CCCCCC4)cc13)CC2` displayed a composite z-score of 0.551.

Compound `[N-]=[N+]=NCc1ccccc1C[C@@]1(C(=O)NCC(O)CO)N=C(c2ccc(OCCCO)cc2)O[C@@H]1c1ccccc1N=[N+]=[N-]` (stereo partly drawn) gave a composite z-score of 0.69.

`CCOC(=O)C[C@H]1[C@H](OC(=O)Cc2ccc3c(c2)OCO3)[C@@H](NC(=O)c2ccc(-c3ccccc3)cc2)c2cc(OCCCO)ccc2N1C(=O)c1ccc2ccccc2n1` showed a composite z-score of 0.0289.

`O=C(NCc1ccccc1)[C@@]1(Cc2ccccc2)N=C(c2ccc(OCCCO)cc2)O[C@H]1c1ccccc1` came in with a composite z-score of 0.617.

As for `O=C1NC(=O)C2C1C=CC(C(O)c1ccccc1)N2Nc1ccc(Cl)cc1Cl` (stereo not drawn), the composite z-score stood at 0.574.

In turn, `CN(C)CCCNC(=O)[C@@]1(c2ccc([N+](=O)[O-])cc2)CC(=O)N(C2CCCCC2)[C@@H]1c1ccc(CO)cc1` showed a composite z-score of 0.395.

In turn, `COC(=O)[C@@]1(Cc2ccccc2)[C@H]2c3cc(C(=O)N4CCCC4)n(Cc4cccc5ccccc45)c3C[C@H]2CN1C(=O)c1ccccc1` had a composite z-score of 0.741.

`CC(C)(C)OC(=O)CC[C@@]1(C(N)=O)N=C(c2ccc(OCCCO)cc2)O[C@@H]1c1ccccc1` showed a composite z-score of 0.758.

In the case of `COc1cc2c(cc1O)C=[N+](Cc1cccc(OC(F)(F)F)c1)CC2`, the composite z-score was 0.61.

For `C=C(C)C1C(=C)CN([C@H](CO)c2ccccc2)C1=O` (stereo partly drawn), the composite z-score is -0.0056.

The compound `COCCCNC(=O)C1N=C(c2ccc(OCCCO)cc2)N(c2ccccc2)O1` (stereo not drawn) showed a composite z-score of 0.778.

The compound `C=CC[C@@]1(C(=O)NCc2ccccc2)N=C(c2ccc(OCCCO)cc2)O[C@@H]1c1ccccc1N=[N+]=[N-]` came in with a composite z-score of 0.712.

For `CCOc1cc(C(O)C2C=CC3C(=O)N(c4ccccc4)C(=O)C3N2Nc2ccccc2)ccc1O` (stereo not drawn), the composite z-score is 0.617.

`O=C1O[C@H](c2ccccc2)[C@H](c2ccccc2)N2[C@H]1[C@@H](C(=O)NC[C@H](O)c1ccccc1)[C@]1(C(=O)Nc3ccccc31)[C@H]2c1ccc(OCCO)cc1` registered a composite z-score of 0.59.

Compound `COc1ccc(C(O)C2C=CC3C(=O)N(C)C(=O)C3N2N2CCCCC2)c2ccccc12` (stereo not drawn) showed a composite z-score of 0.448.

On to `CN1C(=O)[C@]2(Cc3ccccc3)N=C(c3ccc(OCCCO)cc3)O[C@@H]2c2ccccc21`, for which the composite z-score is 0.635.

In the case of `C=CCOC(=O)[C@H]1[C@@H]2C(=O)O[C@@H](c3ccccc3)[C@@H](c3ccccc3)N2[C@@H](c2ccc(OCCOC(=O)[C@@H]3C[C@@H]4C(=O)N[C@@H](CCCCN(C)C)C(=O)N4[C@@H]3c3ccc(O)cc3)cc2)[C@]12C(=O)Nc1ccc(I)cc12`, the composite z-score was 0.574.

Take `CC(C)(C)OC(=O)CC[C@@]1(C(=O)NCC(O)CO)N=C(c2ccc(OCCCO)cc2)O[C@@H]1c1ccccc1N=[N+]=[N-]` (stereo partly drawn): the composite z-score was 0.741.

The compound `O=C1NCC(=O)N2[C@@H]1C[C@@H](C(=O)O)[C@H]2c1cccc(OCCO)c1` showed a composite z-score of 0.628.

In turn, `CC(C)OC(=O)C=C1C[C@@H](c2ccccc2C(F)(F)F)O[C@@H](c2ccccc2C(F)(F)F)O1` gave a composite z-score of -0.0962.

Regarding `C=CCOC(=O)[C@@H]1[C@H]2C(=O)O[C@H](c3ccccc3)[C@H](c3ccccc3)N2[C@H](c2ccc(OCCOC(=O)[C@@H]3C[C@@H]4C(=O)N5CCC[C@H]5C(=O)N4[C@@H]3c3ccc(O)cc3)cc2)[C@@]12C(=O)Nc1ccc(I)cc12`, the composite z-score was 0.419.

With `COc1cc2c(cc1OC)CN(C(=O)[C@H]1[C@@H]3C(=O)O[C@@H](c4ccccc4)[C@@H](c4ccccc4)N3[C@@H](c3ccc(O)cc3)[C@]13C(=O)Nc1ccc(C#CC4=CCCCC4)cc13)CC2`, the composite z-score was 0.561.

Compound `COc1ccc(C(=O)Nc2ccc(CN3C(=O)[C@@]4(O[C@@H](CC(=O)N5CCC[C@H]5CO)[C@H]([Si](C)(C)c5ccc(OC)cc5)[C@H]4C)c4ccccc43)cc2)cc1` yielded a composite z-score of 0.51.

Take `[N-]=[N+]=NCc1ccccc1C[C@]1(C(=O)NCC(O)CO)N=C(c2ccc(OCCCO)cc2)O[C@H]1c1ccccc1` (stereo partly drawn): the composite z-score came out at 0.698.

As for `COc1ccc([Si](C)(C)[C@H]2[C@H](CCO)O[C@@]3(C(=O)N(Cc4ccc(N5C(=O)COc6ccccc65)cc4)c4ccccc43)[C@@H]2C)cc1`, the composite z-score is -0.05.

For `C=C(COC)/C(=C/C[C@H](OC(=O)c1ccncc1)c1ccc(OCCO)cc1)c1cnc2ccccc2c1`, the composite z-score was found to be 0.86.

As to `C=CCOC(=O)[C@@H]1[C@H]2C(=O)O[C@H](c3ccccc3)[C@H](c3ccccc3)N2[C@H](c2ccc(OCCOC(=O)[C@@H]3C[C@@H]4C(=O)N[C@@H](Cc5ccccc5)C(=O)N4[C@@H]3c3ccc(O)cc3)cc2)[C@@]12C(=O)Nc1ccc(I)cc12`, the composite z-score was determined as 0.299.
